CYP2C9 inh: blockers of cytochrome P450 2C9 activity – biochemical, luminescence, ADME assay, primary screen | P11712 | CYP2C9 Supersomes, luciferin-H conversion | inhibition, % at 5 µM | hit rate 20% among 96,000;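 active = blocking of liver enzyme CYP2C9 beyond about 50% at 5 µM, limit read from the data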
Target sequence (P11712 whole entry, looked up): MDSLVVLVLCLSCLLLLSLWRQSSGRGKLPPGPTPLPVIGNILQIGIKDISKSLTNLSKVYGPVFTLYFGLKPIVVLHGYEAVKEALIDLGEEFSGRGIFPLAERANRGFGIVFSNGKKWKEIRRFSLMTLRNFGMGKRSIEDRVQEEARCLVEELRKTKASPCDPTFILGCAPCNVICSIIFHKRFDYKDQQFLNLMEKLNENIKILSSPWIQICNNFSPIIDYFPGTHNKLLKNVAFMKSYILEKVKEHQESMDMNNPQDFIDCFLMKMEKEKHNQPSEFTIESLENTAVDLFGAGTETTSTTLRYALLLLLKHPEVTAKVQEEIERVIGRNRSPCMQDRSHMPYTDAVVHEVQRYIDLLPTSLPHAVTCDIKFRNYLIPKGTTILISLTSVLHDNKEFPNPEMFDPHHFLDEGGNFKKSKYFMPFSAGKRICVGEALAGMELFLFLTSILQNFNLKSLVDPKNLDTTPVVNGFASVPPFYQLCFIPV
CYP2C19 inh: blockers of cytochrome P450 2C19 activity – biochemical, luminescence, ADME assay, primary screen; P33261; CYP2C19 Supersomes, luciferin-H EGE luminescence, 30 min; inhibition, % at 5 µM; hit rate 21% among 96,000;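 active = CYP2C19 inhibition above a set limit at 5 µM in the primary screen, cut at about 50% in these data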;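 note: plate controls were negative control wells for no effect and 2.5 mM tranylcypromine positive control for full effect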
sEH activator: soluble epoxide hydrolase activators, primary screen, biochemical, human sEH | Bifunctional epoxide hydrolase 2 (Homo sapiens), P34913 | purified human sEH enzymatic activity, activator screen | activation, % at 2 µM | hit rate 0.04% among 91,000; in the data active = activation above about 37%
sEH inh: soluble epoxide hydrolase inhibitors, primary screen, biochemical, human sEH | hit rate 0.34% among 91,000 | recombinant human sEH enzymatic activity assay | AID 707, 2007 | inhibition, % at 2 µM; in the data active = inhibition above about 80%
CYP2C9 act: human CYP2C9 activators, primary screen, biochemical, luminescence. Cytochrome P450 2C9 (Homo sapiens), P11712. recombinant CYP2C9, luciferin-H conversion; active compounds read high; factor 1 = untreated enzyme, 0 = blocked. activation factor at 5 µM. hit rate 1.4% among 96,000. AID 1024, 2008;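 active = activation factor of 2 or more for CYP2C9 at a 5 µM dose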;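 note: 0 = sulfaphenazole-blocked wells and 1 = vehicle-only wells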
CYP2C19 activ: human CYP2C19 activators, primary screen, biochemical, luminescence | Cytochrome P450 2C19 (Homo sapiens), P33261 | 96,000 tested, under 10 active | activation factor at 5 µM | recombinant CYP2C19, luciferin-H EGE luminescence; active compounds read high; 0 = fully inhibited enzyme, 1 = untreated enzyme;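 active = activation factor of at least 2 at 5 µM in the primary screen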;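 note: 0 = wells with 2.5 mM tranylcypromine and 1 = vehicle-only wells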
The depositor's hits bear a star; . = no result given. Sampled rows, rich in hits. Any-hit rate of the full collection: about 27%.

SMILES | CYP2C9 inh | CYP2C19 inh | sEH activator | sEH inh | CYP2C9 act | CYP2C19 activ
CCOC(=O)Cc1nnc(NC(=O)CSc2nnc3c4ccccc4n(C(C)C)c3n2)s1 | 98.1* | 77.6* | . | . | 0 | 0.2
Cc1ccc(NS(=O)(=O)c2ccc(N3C(=O)CCC3=O)cc2)cc1 | 44.2 | 64.3* | 0.2 | -2.3 | 0.6 | 0.4
CN1C(=O)/C(=C2\SC(N3CCCCCC3)=NC2=O)c2ccccc21 | -170.2 | 44.9 | -6.1 | 6.4 | 2.7* | 0.6
CCOC(=O)c1cccc(NC(=O)CNS(=O)(=O)c2cccs2)c1 | . | . | -7.3 | 8.0 | . | .
CCOC(=O)c1c(NC(=O)c2ccco2)sc2c1CCCCC2 | 78.2* | 38.1 | 11.4 | -11.8 | 0.2 | 0.6
COCCNC(=O)c1c[nH]c2ccc(S(=O)(=O)N3CCC4(CC3)OCCO4)cc2c1=O | 19.8 | 11.5 | -0.5 | 3.4 | 0.8 | 0.9
Cc1nn(-c2ccccc2)c(C)c1/C=N\NS(=O)(=O)c1ccc(Cl)cc1 | 99.1* | 98.0* | -0.2 | 1.6 | 0 | 0
CC1=C(C)/C(=N\OS(=O)(=O)c2ccccc2)C=CC1=O | -5.9 | 13.8 | -6.1 | 4.4 | 1.1 | 0.9
CCN(CC)S(=O)(=O)c1ccccc1/C=N\O | 9.7 | 49.2 | . | . | 0.9 | 0.5
CCOC(=O)C1CCCN(CC(=O)Nc2c(C(=O)OC)[nH]c3ccc(Cl)cc23)C1 (stereo not given) | 90.6* | 90.8* | -4.5 | 3.1 | 0.1 | 0.1
O=C(NC1CCCC1)c1cc(-c2cccs2)on1 | -28.4 | 34.6 | -14.0 | 13.4 | 1.3 | 0.7
O=C(C1CCCN(S(=O)(=O)c2ccccc2)C1)N1CCN(c2ncccn2)CC1 (stereo not given) | . | . | -2.6 | 0.8 | . | .
COc1cc(/C=C(/C#N)c2nc3ccccc3[nH]2)ccc1OC(=O)c1ccco1 | 60.6* | 23.8 | 18.8 | -16.0 | 0.4 | 0.8
CC1(C)CC(=O)C2=C(C1)N(N1CCOCC1)C(N)=C(C#N)C2c1cccnc1 (stereo not given) | 8.1 | 5.3 | -3.5 | 1.8 | 0.9 | 0.9
CCCCCCCOC(=O)c1ccc(OC(=O)c2cccnc2)cc1 | 16.9 | 12.7 | 6.7 | -5.2 | 0.8 | 0.9
O=C1Nc2ncccc2OC1CCO (stereo not given) | -4.1 | -5.8 | -9.7 | 8.5 | 1 | 1.1
CSc1nn(CCc2ccncc2)c(=S)s1 | 64.9* | 97.1* | -2.7 | 2.8 | 0.4 | 0
COc1ccc(-n2c(Cc3cccn3C)nnc2SCC(=O)N2CCCc3ccccc32)cc1 | 1.6 | 36.4 | 8.2 | -7.2 | 1 | 0.6
CCCOc1ccc(Cc2nn[nH]n2)cc1 | 25.3 | 50.9* | . | . | 0.7 | 0.5
CCC(C(=O)Nc1nccs1)(C(F)(F)F)C(F)(F)F | 78.0* | 5.5 | . | . | 0.2 | 0.9
COc1ccc(-c2c(C(=O)O)nc3ccccc3c2C(=O)O)cc1 | 1.0 | 3.7 | -1.0 | -2.0 | 1 | 1
c1ccc2c(CCNc3ncnc4nc[nH]c34)c[nH]c2c1 | -41.1 | 82.7* | . | . | 1.4 | 0.2
Cc1ccc(O)c(C(=O)c2cnn(-c3ccccc3)c2)c1 | -26.5 | 23.3 | -7.0 | 9.1 | 1.3 | 0.8
Clc1ccc(OCCn2ccnc2)c(Br)c1 | 94.9* | 96.6* | 12.7 | -19.3 | 0.1 | 0
COc1ccc(C(CC(=O)c2ccc(O)cc2)S(=O)(=O)c2ccc(C)cc2)cc1 (stereo not given) | 87.8* | 70.7* | 9.2 | -7.1 | 0.1 | 0.3
SMILES | CYP2C9 inh | CYP2C19 inh | sEH activator | sEH inh | CYP2C9 act | CYP2C19 activ
O=C(NCc1ccco1)c1noc2c1CCCCC2 | 2.6 | 4.6 | 10.7 | -11.2 | 1 | 1
O=C(CN1CCSCC1)c1c[nH]c2ccccc12 | 36.8 | 63.8* | 4.7 | -2.6 | 0.6 | 0.4
COC(=O)c1ccccc1NC(=O)CSc1nnc(C(C)NC(=O)c2ccc(Cl)cc2Cl)n1C (stereo not given) | 16.9 | -2.9 | -1.7 | 3.1 | 0.8 | 1
COc1ccc2[nH]cc(C(=O)CN3CCN(C/C=C/c4ccccc4)CC3)c2c1 | 36.3 | 1.8 | -5.0 | 3.3 | 0.6 | 1
COC(=O)c1ccccc1OCC(=O)N1CCN(c2ccc(OC)cc2)CC1 | 12.3 | 19.3 | 3.4 | -0.8 | 0.9 | 0.8
CCC(C)(C)NC(=O)C(c1cccn1C)N(C(=O)Cn1nnc2ccccc21)c1ccc(F)cc1 (stereo not given) | 5.0 | 4.6 | -9.9 | 9.4 | 0.9 | 1
O=C(NNC(=S)NC(=O)C12CC3CC(CC(C3)C1)C2)c1ccncc1 | 93.9* | 66.8* | -5.2 | 3.3 | 0.1 | 0.3
CN(CCNC(=O)C1CC(=O)N(c2ccc(F)c(Cl)c2)C1)Cc1ccccc1 (stereo not given) | -29.3 | 4.0 | 5.0 | -5.3 | 1.3 | 1
O=C(COc1ccccc1CNCc1ccccc1)Nc1ccccc1 | 44.7 | 93.4* | 7.3 | -6.3 | 0.6 | 0.1
CC(=O)c1c(OC(=O)c2ccccc2)c2ccccc2n1C | 3.0 | 33.2 | -5.0 | 6.1 | 1 | 0.7
CCC(=O)N1CCN(c2cc(C)ccc2C)CC1 | 7.4 | 52.0* | -4.8 | 8.5 | 0.9 | 0.5
COc1ccc(NC(=O)CSc2nc(N3CCCCC3)nc(N3CCCCC3)n2)cc1 | -7.7 | -9.2 | -0.9 | -0.2 | 1.1 | 1.1
Cc1ccc(S(=O)(=O)Nc2cc(C)c(O)c(S(=O)(=O)c3ccc(C)cc3)c2)cc1 | 76.7* | 36.5 | -10.2 | 10.2 | 0.2 | 0.6
CCOc1ccc(CCNC(=O)CCn2cccc2)cc1OCC | 42.9 | 45.1 | 10.6 | -6.3 | 0.6 | 0.5
O=S(=O)(c1cccc(S(=O)(=O)N2CCN(c3ncccn3)CC2)c1)N1CCOCC1 | . | . | 10.1 | -9.9 | . | .
Cn1c(=O)oc2cc(S(=O)(=O)N3CCC(C(=O)NCc4ccc(F)cc4)CC3)ccc21 | -32.9 | 8.9 | -12.8 | 10.5 | 1.3 | 0.9
CC(=O)/C=C(\C)NCCNc1c(F)c(F)c(CO)c(F)c1F | 48.2 | 79.1* | . | . | 0.5 | 0.2
COc1ccc(CCNC(=O)C2CCN(c3ccc(N4CCOCC4)nn3)CC2)c(OC)c1 | 23.0 | 41.0 | -50.9 | 49.6 | 0.8 | 0.6
Clc1ccc(-c2nnc(SCc3nc4ccccc4[nH]3)o2)c(Cl)c1 | . | . | -4.8 | 7.4 | . | .
Cc1onc(-c2ccccc2)c1C(=O)Nc1nc2c(s1)CCCC2 | 46.1 | 27.5 | 4.6 | -0.7 | 0.5 | 0.7
COc1ccc(CC(=O)Nc2cccc(-c3csc(C)n3)c2)cc1 | 59.6* | 68.6* | 2.6 | 0.5 | 0.4 | 0.3
Cc1cccc(NC(=O)CSc2nc(-c3ccccc3)c(C#N)c(=O)[nH]2)c1C | 93.1* | 40.9 | 1.7 | -1.8 | 0.1 | 0.6

Assay outcomes (PubChem)
